Experimental data taken from PubChem BioAssay (Tox21).
Results filed as inconclusive are left out. Calls of active or inactive are those of the source. Calls come from the whole dose curve; as a rule, active = well fitted curve in the direction sought with a large enough effect in the repeat runs; inconclusive = weak or mixed curves; inactive = no such curve, though single readings can be large; an effect the other way counts as inactive or inconclusive.

Experiments:
[1] = Caspase-3/7 induction in HepG2 cells by small molecules, qHTS cell viability counter screen (AID 1346981); note: nearly all actives have a fitted effect of over 30% in size; for activity change, negative = cytotoxicity: series mostly up to about 92 µM
In short: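 Multiplexed with the caspase-3/7 assay: HepG2 cells, 16 hr compound treatment, CellTiter-Fluor viability detection by fluorescence.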

[2] = biological target: Nuclear receptor subfamily 1 group I member 2 (Homo sapiens) (UniProt O75469); test: Human pregnane X receptor (PXR) small molecule agonists, qHTS assay (AID 1346982); note: nearly all actives have a fitted effect of over 35% in size
In short: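 We seeded PXR-Luc HepG2 cells in assay medium containing 5% charcoal-stripped FBS, added compounds 5 hr later, incubated 24 hr, and read luminescence with ONE-Glo reagent.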

[3] = biological target: Cytochrome P450 2D6 (Homo sapiens) (UniProt P10635); test: Cytochrome P450 Family 2 Subfamily D Member 6 (CYP2D6) small molecule antagonists: luciferase reporter qHTS assay (AID 1671196); note: nearly all actives have a fitted effect of over 50% in size; for activity change, negative = inhibition: series mostly up to about 120 µM
In short: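 Luminescence (RLU), read 20 min after detection reagent, indicated CYP2D6 conversion of proluciferin to luciferin during a 1 h NADPH-dependent reaction at room temperature.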

[4] = biological target: Cytochrome P450 2C19 (Homo sapiens) (UniProt P33261); test: Cytochrome P450 Family 2 Subfamily C Member 19 (CYP2C19) small molecule antagonists: luciferase reporter qHTS assay (AID 1671197); note: nearly all actives have a fitted effect of over 65% in size; for activity change, negative = inhibition: series mostly up to about 120 µM
In short: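 Relative luminescence units recorded 20 min after the detection reagent stopped a 1 h, 37C CYP2C19 reaction on proluciferin substrate, which was started by NADPH regeneration following 10 min room-temperature compound preincubation; ketoconazole positive control.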

[5] = biological target: Cytochrome P450 2C9 (Homo sapiens) (UniProt P11712); test: Cytochrome P450 Family 2 Subfamily C Member 9 (CYP2C9) small molecule antagonists: luciferase reporter qHTS assay (AID 1671198); note: nearly all actives have a fitted effect of over 50% in size; for activity change, negative = inhibition: series mostly up to about 120 µM
In short: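 Enzyme-substrate mix preincubated with compound 10 min at room temperature; reaction started with NADPH regeneration solution, 1 h 37C. Luminescent luciferin product read after 20 min detection reagent.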

[6] = biological target: Voltage-gated inwardly rectifying potassium channel KCNH2 (Homo sapiens) (UniProt Q12809); test: Human Ether-a-go-go-Related Gene (hERG) channel small molecule antagonists: fluorescence cell-based qHTS assay (AID 1671200); note: nearly all actives have a fitted effect of over 50% in size;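 for activity change, negative = inhibition: hERG-expressing U2OS cells given a thallium stimulus after FluxOR II dye loading; series mostly up to about 77 µM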
In short: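 Channel function was assessed by thallium flux. Cells seeded the previous day and kept at 37 C took up FluxOR II dye over 1 h in the dark at room temperature, then sat another 10 min before stimulation.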

[7] = biological target: Cytochrome P450 1A2 (Homo sapiens) (UniProt P05177); test: Cytochrome P450 Family 1 Subfamily A Member 2 (CYP1A2) small molecule antagonists: luciferase reporter qHTS assay (AID 1671199); note: nearly all actives have a fitted effect of over 50% in size; for activity change, negative = inhibition: series mostly up to about 120 µM
In short: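 CYP1A2 turnover of a luminogenic substrate was quantified after 1 h with NADPH regeneration at room temperature. Furafylline served as positive control.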
% is set by controls: 0 for no effect and ±100 for the full control effect; potency is the fitted concentration of half-maximal effect.

Sequence of Cytochrome P450 2D6 (Homo sapiens) (P10635 whole entry, looked up): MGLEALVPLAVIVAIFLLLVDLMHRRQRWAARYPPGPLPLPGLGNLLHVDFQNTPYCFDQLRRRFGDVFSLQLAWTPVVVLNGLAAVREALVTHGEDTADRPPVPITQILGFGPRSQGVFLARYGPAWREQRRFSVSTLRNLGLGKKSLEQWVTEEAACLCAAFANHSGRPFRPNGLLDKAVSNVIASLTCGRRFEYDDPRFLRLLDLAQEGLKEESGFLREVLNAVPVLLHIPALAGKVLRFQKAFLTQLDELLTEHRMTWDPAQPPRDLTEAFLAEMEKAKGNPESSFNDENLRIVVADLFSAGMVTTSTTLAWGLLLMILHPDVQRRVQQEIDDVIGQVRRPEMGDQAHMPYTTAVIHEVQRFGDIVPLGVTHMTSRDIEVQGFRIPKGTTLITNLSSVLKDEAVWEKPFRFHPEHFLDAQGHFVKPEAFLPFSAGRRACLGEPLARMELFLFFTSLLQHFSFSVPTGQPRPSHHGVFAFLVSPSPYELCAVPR
Sequence of Cytochrome P450 2C19 (Homo sapiens) (P33261 whole entry, looked up): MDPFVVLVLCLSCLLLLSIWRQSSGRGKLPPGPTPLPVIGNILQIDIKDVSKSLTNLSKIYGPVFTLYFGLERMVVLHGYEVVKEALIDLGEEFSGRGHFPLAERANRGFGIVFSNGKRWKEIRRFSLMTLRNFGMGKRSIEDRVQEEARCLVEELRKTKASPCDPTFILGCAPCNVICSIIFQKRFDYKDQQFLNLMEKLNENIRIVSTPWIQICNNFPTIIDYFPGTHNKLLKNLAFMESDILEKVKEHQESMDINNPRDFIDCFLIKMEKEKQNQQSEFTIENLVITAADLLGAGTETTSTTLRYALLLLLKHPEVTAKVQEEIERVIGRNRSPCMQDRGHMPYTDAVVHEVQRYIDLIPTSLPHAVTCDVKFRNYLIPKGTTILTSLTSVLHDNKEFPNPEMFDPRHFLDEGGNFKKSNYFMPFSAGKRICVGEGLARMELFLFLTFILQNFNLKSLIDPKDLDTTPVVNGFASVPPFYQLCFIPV
Sequence of Cytochrome P450 1A2 (Homo sapiens) (P05177 whole entry, looked up): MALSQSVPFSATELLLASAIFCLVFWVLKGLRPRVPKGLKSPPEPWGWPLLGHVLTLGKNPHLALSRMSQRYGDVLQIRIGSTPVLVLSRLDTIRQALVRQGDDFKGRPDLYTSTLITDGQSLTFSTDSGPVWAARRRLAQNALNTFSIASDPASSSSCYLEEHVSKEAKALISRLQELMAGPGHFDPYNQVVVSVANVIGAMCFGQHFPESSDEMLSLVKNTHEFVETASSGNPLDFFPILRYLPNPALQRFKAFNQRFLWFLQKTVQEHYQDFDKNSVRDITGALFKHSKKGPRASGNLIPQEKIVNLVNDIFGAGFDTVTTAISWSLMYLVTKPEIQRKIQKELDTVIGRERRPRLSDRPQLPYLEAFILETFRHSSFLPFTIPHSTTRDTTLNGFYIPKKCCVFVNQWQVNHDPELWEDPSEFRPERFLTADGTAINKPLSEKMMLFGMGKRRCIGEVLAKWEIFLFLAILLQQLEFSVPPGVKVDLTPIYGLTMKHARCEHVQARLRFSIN
Sequence of Cytochrome P450 2C9 (Homo sapiens) (P11712 whole entry, looked up): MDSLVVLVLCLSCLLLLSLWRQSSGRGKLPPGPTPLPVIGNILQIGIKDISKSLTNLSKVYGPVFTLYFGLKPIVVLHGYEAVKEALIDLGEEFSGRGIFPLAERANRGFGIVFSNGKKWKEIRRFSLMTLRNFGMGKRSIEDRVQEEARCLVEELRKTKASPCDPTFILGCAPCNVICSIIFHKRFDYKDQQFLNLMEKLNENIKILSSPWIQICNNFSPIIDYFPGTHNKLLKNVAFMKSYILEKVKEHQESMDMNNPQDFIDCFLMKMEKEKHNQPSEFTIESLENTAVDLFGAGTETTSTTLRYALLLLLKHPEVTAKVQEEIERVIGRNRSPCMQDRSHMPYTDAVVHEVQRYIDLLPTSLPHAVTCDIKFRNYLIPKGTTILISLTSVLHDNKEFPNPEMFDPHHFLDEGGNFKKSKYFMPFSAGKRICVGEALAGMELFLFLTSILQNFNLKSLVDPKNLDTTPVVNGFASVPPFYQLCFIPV
Sequence of Voltage-gated inwardly rectifying potassium channel KCNH2 (Homo sapiens) (Q12809 whole entry, looked up): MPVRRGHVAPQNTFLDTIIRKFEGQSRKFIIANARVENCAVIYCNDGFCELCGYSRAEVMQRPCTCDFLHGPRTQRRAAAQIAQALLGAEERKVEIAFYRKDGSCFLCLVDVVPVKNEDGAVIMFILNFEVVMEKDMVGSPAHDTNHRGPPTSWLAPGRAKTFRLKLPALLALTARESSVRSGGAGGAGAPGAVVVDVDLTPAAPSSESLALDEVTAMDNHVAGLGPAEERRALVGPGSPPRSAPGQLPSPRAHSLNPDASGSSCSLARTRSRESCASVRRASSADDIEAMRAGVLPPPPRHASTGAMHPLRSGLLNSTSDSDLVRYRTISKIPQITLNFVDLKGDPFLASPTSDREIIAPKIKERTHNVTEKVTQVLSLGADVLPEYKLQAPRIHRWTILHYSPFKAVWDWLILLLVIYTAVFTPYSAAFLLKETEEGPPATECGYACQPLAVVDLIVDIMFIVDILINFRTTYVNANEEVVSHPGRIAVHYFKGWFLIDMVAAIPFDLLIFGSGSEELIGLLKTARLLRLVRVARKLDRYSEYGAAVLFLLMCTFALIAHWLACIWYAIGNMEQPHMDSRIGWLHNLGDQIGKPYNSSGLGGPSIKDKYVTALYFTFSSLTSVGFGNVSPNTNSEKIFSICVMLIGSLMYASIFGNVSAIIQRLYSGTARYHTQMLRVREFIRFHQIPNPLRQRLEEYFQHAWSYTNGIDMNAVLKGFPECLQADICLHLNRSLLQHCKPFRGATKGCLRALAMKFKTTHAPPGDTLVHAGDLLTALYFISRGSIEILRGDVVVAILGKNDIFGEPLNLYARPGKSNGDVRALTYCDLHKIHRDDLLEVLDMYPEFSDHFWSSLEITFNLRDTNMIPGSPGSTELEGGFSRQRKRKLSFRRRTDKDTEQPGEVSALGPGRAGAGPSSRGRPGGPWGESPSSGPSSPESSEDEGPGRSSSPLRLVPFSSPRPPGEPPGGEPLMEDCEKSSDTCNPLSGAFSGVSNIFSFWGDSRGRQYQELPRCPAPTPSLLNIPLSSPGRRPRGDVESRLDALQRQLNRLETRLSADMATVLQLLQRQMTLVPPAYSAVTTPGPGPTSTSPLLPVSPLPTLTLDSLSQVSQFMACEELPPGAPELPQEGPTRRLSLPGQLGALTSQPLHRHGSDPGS
Sequence of Nuclear receptor subfamily 1 group I member 2 (Homo sapiens) (O75469 whole entry, looked up): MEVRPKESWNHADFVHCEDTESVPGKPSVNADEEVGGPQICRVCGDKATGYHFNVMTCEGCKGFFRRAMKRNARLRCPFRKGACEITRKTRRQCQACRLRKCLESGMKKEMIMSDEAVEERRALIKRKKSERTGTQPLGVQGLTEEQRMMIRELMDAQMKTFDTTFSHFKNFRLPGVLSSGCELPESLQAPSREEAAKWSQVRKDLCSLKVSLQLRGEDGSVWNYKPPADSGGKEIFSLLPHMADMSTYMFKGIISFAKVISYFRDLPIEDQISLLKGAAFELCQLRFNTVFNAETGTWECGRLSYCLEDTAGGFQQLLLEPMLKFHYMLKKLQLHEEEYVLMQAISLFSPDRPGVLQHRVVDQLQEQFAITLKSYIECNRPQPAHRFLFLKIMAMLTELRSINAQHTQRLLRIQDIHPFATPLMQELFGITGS

CCOC(=O)OC(=O)OCC
inactive: Potency [1] | Potency [2] | Potency [3] | Potency [4] | Potency [5] | Potency [6]

CCCCCCCCCCCCS(=O)(=O)Cl
inactive: activity change, negative = cytotoxicity [1] 3.84% [at 19 µM] | activation [2] 2.36% [at 19 µM] | activity change, negative = inhibition [3] -14.2% [at 23.6 µM] | activity change, negative = inhibition [4] -3.93% [at 23.6 µM] | activity change, negative = inhibition [5] -14.1% [at 23.6 µM] | activity change, negative = inhibition [7] 5.89% [at 23.6 µM] | activity change, negative = inhibition [6] 1.06% [at 15.8 µM]

O=c1cc[nH]cc1
inactive: Potency [1] | Potency [2] | Potency [3] | Potency [4] | Potency [5] | Potency [6]

C1CCSC1
inactive: Potency [1] | Potency [2] | Potency [3] | Potency [4] | Potency [5] | Potency [6]

SC1CCCCC1
inactive: Potency [1] | Potency [2] | Potency [3] | Potency [4] | Potency [5] | Potency [7] | Potency [6]

CCOC(=O)C1=NN(c2ccc(Cl)cc2Cl)C(C)(C(=O)OCC)C1 (centres undefined)
active: Potency [2] 54.5 µM | Potency [3] 39.9 µM | Potency [4] 2.52 µM | Potency [5] 7.1 µM | Potency [6] 43.6 µM
inactive: Potency [1]

CCc1c(C)cc(N)c(CC)c1N
inactive: Potency [1] | Potency [6]
active: Potency [2] 24.3 µM | Potency [3] 4.48 µM | Potency [4] 14.2 µM | Potency [5] 28.3 µM | Potency [7] 20 µM

Oc1ccc(Cl)cc1C1CCCC1
active: Potency [2] 68.6 µM | Potency [4] 8.94 µM | Potency [5] 28.3 µM
inactive: Potency [1] | Potency [3] | Potency [6]

[Cl][Eu]([Cl])[Cl]
inactive: Potency [1] | Potency [2] | Potency [3] | Potency [4] | Potency [5] | Potency [6]

O=C(c1ccccc1)c1ccc(Cl)cc1
active: Potency [4] 15.9 µM | Potency [5] 15.9 µM | Potency [7] 5.03 µM
inactive: Potency [1] | Potency [2] | Potency [3] | Potency [6]

CCCC(C)C=O (centres undefined)
inactive: Potency [1] | Potency [2] | Potency [3] | Potency [4] | Potency [5] | Potency [6]

CC(=O)Nc1ccc(N=Nc2cc(C)ccc2O)cc1
inactive: Potency [6]
active: Potency [1] 61.1 µM | Potency [2] 9.69 µM | Potency [3] 63.3 µM | Potency [4] 56.4 µM | Potency [5] 35.6 µM | Potency [7] 31.7 µM

NC(=O)C1CO1 (centres undefined)
inactive: Potency [1] | Potency [2] | Potency [3] | Potency [4] | Potency [5] | Potency [7] | Potency [6]

CO[Si](OC)(c1ccccc1)c1ccccc1
inactive: Potency [1] | Potency [3] | Potency [7] | Potency [6]
active: Potency [2] 34.4 µM | Potency [4] 10 µM | Potency [5] 20 µM

COc1cc(C(C)C)ccc1C
inactive: activity change, negative = cytotoxicity [1] -0.801% [at 19 µM] | activation [2] -14.1% [at 19 µM] | activity change, negative = inhibition [3] -6.69% [at 23.6 µM] | activity change, negative = inhibition [4] -21% [at 23.6 µM] | activity change, negative = inhibition [5] -6.13% [at 23.6 µM] | activity change, negative = inhibition [7] -17.4% [at 23.6 µM] | activity change, negative = inhibition [6] -1.11% [at 15.8 µM]

C=C(C)C1CCC(C)CC1O (centres undefined)
inactive: Potency [1] | Potency [2] | Potency [3] | Potency [4] | Potency [5] | Potency [6]

CC1(C)[C@H](C(=O)OCc2cccc(Oc3ccccc3)c2)[C@@H]1C=C(Cl)Cl
inactive: Potency [1] | Potency [2] | Potency [3] | Potency [4] | Potency [5] | Potency [7] | Potency [6]

C/C=C/C(=O)C1=C(C)C=CCC1(C)C
inactive: Potency [1] | Potency [2] | Potency [3] | Potency [4] | Potency [5] | Potency [7] | Potency [6]

CN(C[C@@H](CC[N+]12CCC(C3CCCCC3)(CC1)CC2)c1ccc(Cl)c(Cl)c1)C(=O)c1cc(C(F)(F)F)cc(C(F)(F)F)c1
active: Potency [1] 68.6 µM | Potency [3] 15.9 µM | Potency [4] 5.64 µM | Potency [5] 39.9 µM | Potency [7] 71 µM
inactive: Potency [2] | Potency [6]

COc1c(Br)cc(Br)c(C)c1Br
active: Potency [4] 89.4 µM | Potency [7] 3.56 µM
inactive: Potency [1] | Potency [2] | Potency [3] | Potency [5] | Potency [6]

CCc1cccc(CC)c1
inactive: Potency [1] | Potency [2] | Potency [3] | Potency [4] | Potency [5] | Potency [6]

C=Cc1ccncc1
inactive: Potency [1] | Potency [2] | Potency [3] | Potency [4] | Potency [5] | Potency [6]

COC(=O)c1ccc([N+](=O)[O-])cc1
active: Potency [7] 17.8 µM
inactive: Potency [1] | Potency [2] | Potency [3] | Potency [4] | Potency [5] | Potency [6]

O=[N+]([O-])c1ccc(CO)cc1
inactive: Potency [1] | Potency [2] | Potency [3] | Potency [4] | Potency [5] | Potency [6]

Cn1ccnc1
inactive: Potency [1] | Potency [2] | Potency [3] | Potency [4] | Potency [5] | Potency [6]

CN1CCN(C)CC1
inactive: Potency [1] | Potency [2] | Potency [3] | Potency [4] | Potency [5] | Potency [6]
